Screening data deposited in PubChem BioAssay by National Center for Advancing Translational Sciences (NCATS).
BAZ2B block: inhibitors of human BAZ2B bromodomain. Q9UIF8. AlphaScreen BAZ2B-H3K14Ac peptide displacement. Potency, µM (titrated, usually from 114 µM), for inactives: at the highest dose activity change, negative = inhibition, actives largely listed as inhibitors. 360,000 compounds, 4.4% hits; also: % is scaled to controls: 0 for no effect and ±100 for the full control effect; nearly all actives have a fitted effect of over 60% in size
Target sequence (Q9UIF8 whole entry, looked up): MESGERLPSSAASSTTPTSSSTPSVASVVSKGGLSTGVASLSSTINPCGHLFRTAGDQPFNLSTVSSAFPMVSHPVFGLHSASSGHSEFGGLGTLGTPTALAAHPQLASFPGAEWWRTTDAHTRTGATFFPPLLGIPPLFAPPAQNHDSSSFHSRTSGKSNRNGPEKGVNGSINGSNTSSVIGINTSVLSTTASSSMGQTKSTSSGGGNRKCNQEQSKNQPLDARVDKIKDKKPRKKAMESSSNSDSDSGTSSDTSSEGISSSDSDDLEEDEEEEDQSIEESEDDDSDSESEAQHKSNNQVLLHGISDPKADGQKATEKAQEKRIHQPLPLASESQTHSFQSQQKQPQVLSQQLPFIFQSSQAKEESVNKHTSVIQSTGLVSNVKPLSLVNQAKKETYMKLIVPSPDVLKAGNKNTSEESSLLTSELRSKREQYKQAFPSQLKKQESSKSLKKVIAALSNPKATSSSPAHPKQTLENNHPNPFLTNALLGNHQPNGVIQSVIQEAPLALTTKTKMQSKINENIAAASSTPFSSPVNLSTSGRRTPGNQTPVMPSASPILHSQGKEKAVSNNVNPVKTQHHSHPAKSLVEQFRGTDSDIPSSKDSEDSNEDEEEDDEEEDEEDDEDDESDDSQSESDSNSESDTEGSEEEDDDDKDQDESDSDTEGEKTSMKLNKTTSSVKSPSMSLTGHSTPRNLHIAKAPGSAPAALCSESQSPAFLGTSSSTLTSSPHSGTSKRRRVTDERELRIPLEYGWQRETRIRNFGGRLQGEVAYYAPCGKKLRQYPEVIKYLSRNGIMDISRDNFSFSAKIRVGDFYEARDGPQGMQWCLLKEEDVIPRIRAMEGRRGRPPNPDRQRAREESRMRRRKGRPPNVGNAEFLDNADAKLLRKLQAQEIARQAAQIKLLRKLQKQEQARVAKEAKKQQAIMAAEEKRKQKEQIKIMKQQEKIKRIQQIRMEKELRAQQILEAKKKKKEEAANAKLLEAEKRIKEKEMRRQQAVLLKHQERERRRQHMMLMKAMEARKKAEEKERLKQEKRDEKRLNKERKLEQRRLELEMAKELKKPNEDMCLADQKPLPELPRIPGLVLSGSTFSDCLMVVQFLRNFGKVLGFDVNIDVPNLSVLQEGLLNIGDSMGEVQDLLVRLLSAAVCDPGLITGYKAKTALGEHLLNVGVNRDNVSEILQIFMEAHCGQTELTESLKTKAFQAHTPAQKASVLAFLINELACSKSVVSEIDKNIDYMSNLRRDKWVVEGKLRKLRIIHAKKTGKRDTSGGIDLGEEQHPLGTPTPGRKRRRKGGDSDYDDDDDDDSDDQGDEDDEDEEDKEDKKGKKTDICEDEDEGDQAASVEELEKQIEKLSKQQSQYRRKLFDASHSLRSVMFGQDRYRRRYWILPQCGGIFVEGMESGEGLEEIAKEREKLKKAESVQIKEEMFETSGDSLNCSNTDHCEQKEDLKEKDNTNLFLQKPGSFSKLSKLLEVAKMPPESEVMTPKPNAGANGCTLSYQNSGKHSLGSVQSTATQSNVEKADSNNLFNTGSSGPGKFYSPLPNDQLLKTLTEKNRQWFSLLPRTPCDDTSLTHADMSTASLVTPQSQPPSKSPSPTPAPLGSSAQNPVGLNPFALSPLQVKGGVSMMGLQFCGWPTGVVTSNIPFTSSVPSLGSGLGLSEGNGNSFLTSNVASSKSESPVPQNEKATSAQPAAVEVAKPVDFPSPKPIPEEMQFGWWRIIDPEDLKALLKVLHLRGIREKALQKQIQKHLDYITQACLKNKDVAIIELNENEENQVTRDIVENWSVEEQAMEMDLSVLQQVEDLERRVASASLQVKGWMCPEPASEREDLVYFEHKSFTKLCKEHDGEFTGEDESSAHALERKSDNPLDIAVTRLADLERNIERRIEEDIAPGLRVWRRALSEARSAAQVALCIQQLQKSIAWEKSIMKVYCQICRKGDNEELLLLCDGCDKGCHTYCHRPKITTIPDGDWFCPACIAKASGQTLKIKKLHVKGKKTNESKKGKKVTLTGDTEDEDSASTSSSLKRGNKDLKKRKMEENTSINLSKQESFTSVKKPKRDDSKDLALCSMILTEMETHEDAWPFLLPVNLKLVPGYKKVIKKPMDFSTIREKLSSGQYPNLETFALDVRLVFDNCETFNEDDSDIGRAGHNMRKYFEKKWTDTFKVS
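Protein-peptide AlphaScreen: BAZ2B 50 nM, b-H3K14Ac 50 nM, 1x PBS pH 7.4 + 0.01% Tween-20. Preincubation 30 min RT; cpd 30 min RT (top 110 uM); beads 20 min RT, light-protected.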
L3MBTL1 inh: inhibitors of human L3MBTL1; Q9Y468; AlphaScreen L3MBTL1–H3K9me1 peptide binding; Potency, µM (series often up to 57.1 µM), for inactives: at the highest dose activity, negative = inhibition, most hits filed as inhibitors; 230,000 compounds, 0.66% hits; AID 485360; also: % is scaled to controls: 0 for no effect and ±100 for the full control effect; nearly all actives have a fitted effect of over 60% in size
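AlphaScreen assay: L3MBTL1 (50 nM final) was preincubated 30 min at room temperature with biotinylated H3(1-15)K9me1 peptide (75 nM final), then 30 min with library compounds; streptavidin donor and nickel chelate acceptor beads (10 ug/mL final) added, 30 min dark.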
JMJD2A Tudor inh: inhibitors of human JMJD2A Tudor domain | O75164 | AlphaScreen JMJD2A-Tudor / H3K4me3 peptide binding | Potency, µM (titrated, usually from 114 µM), for the others: at the top dose activity change, negative = inhibition, actives largely listed as inhibitors | 390,000 compounds, 4.4% hits | AID 504339; also: % is scaled to controls: 0 for no effect and ±100 for the full control effect; nearly all actives have a fitted effect of over 50% in size
G9a block: G9a (human) methyltransferase inhibition; Potency, µM (titrated, usually from 102 µM), inactives show at the top dose activity, negative = inhibition, hits mostly inhibitors; 350,000 compounds, 8.8% hits; G9a H3K9 monomethylation, AlphaScreen, 2 h; Q96KQ7; AID 504332; also: % is scaled to controls: 0 for no effect and ±100 for the full control effect; nearly all actives have a fitted effect of over 75% in size
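Signal arises when biotinylated H3K9 peptide, once monomethylated, bridges streptavidin donor and antibody-captured acceptor beads. Enzyme at 20 nM was preincubated 15 min with test compounds; peptide 500 nM and SAM 20 uM then reacted for 2 h.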
Sfp PPTase inh: inhibitors of Bacillus subtilis Sfp phosphopantetheinyl transferase; 310,000 compounds, 3.5% hits; Biochemical Sfp PPTase activity, qHTS; AID 1490; Potency, µM, for inactives: largest response in the series, negative = inhibition, hits mostly inhibitors; Q9F4F7;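 also: the enzyme is Sfp with the accession as filed and its product quenches rhodamine fluorescence; 0% = enzyme reaction without inhibitor and -100% = no enzyme wells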
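Buffer: 50 mM Hepes-Na pH 7.6, 10 mM MgCl2, 0.01% Nonidet P-40, 0.01% BSA. Enzyme 15 nM, pre-exposed to compound 15 min; substrates then added and fluorescence change tracked over 30 min.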
HP1b binding inh: inhibitors of HP1-beta chromodomain binding to methylated histone tails | AlphaScreen HP1-beta / biotin-H3K9me3 peptide binding | Potency, µM (series often up to 114 µM), inactives show at the top dose activity change, negative = inhibition, actives largely listed as inhibitors | 390,000 compounds, 0.56% hits; also: nearly all actives have a fitted effect of over 70% in size
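HP1-beta protein (50 nM final) preincubated 30 min at room temperature with biotinylated H3(1-18)K9me3 peptide (50 nM) in PBS pH 7.4, 0.01% Tween-20, then compound added for 30 min. AlphaScreen streptavidin donor/nickel chelate acceptor beads (10 ug/mL final), 30 min dark, luminescence read.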
Active calls of the source: *; ? = inconclusive; nt = not tested or not shown; ! = not active in a repeat; [ ] = remark or other dose. Rows were chosen to be rich in hits. Some 12% of all compounds tested hit in one or more screens of this group. Calls follow the shape of the dose curve; as a rule, active = well fitted curve in the direction sought with a large enough effect; inconclusive = small, poorly fitted or top-dose-only effect, or another doubt; inactive = no such curve, though single readings can be large; an effect the other way counts as inactive or inconclusive. Potency is read from the fitted curve at half-maximal effect.

SMILES	BAZ2B block	L3MBTL1 inh	JMJD2A Tudor inh	G9a block	Sfp PPTase inh	HP1b binding inh
COc1ccc(OC)c(CCNC(=O)CS(=O)(=O)Cc2nc(-c3cccc(Cl)c3)oc2C)c1	?	nt	-19%	-40%[59 µM]	nt	34%
CCc1n[nH]c(=S)n1/N=C/C(C)=C\c1ccccc1	56µM*	-1%[2.29 µM]	25µM*	7%[0.501 µM]	?	14%
CC(C)CCn1nnnc1CN1CCN(C(=O)c2ccco2)CC1	-3%	nt	?	50µM*	-2%	9%
CC1(C)CC(=O)C2=C(C1)Nc1ccccc1S2	?	-12%	-23%	40µM*	0%	-24%
CN1CCN(S(=O)(=O)c2cccc(C(=O)Oc3ccc(C(C)(C)C)cc3)c2)CC1	?	-5%	?	50µM*	nt	-9%
CC(=O)N1CCc2cc(Br)cc(S(=O)(=O)N3CCN(c4ccccn4)CC3)c21	7%	5%	79µM*	-7%	12%	?
Fc1ccccc1-n1[nH]nnc1=S	?	nt	?	7.9µM*	25µM*	?
COc1cc([N+](=O)[O-])ccc1NC(=O)NCCCN1CCCC1=O	-26%	nt	-14%	14%	0%	24%
Cc1cc(-c2csc(NC(=O)c3ccc(=O)n(C)n3)n2)c(C)n1CC1CCCO1 (stereo unspecified)	?	-4%	-24%	?	50µM*	26%
CN1CCN(C2=Cc3ccc(Cl)cc3Sc3ccc(F)cc32)CC1	50µM*	-6%	56µM*	?	?	-32%
Cc1ccccc1CNC1CCCCC1	8%	7%	-13%[57.1 µM]	-10%[59 µM]	6%	41%
COc1ccc(CCn2c(-c3ccco3)nc3nc4ccccc4nc32)cc1	15%	-2%[11.4 µM]	-8%	-39%[12.7 µM]	35µM*	22%
COc1ccc(C2C(C(=O)N3CCOCC3)CCC(=O)N2c2ccc(OC)cc2)cc1 (stereo unspecified)	18%	50%	-15%	-1%[12.7 µM]	4%	20%
CCc1ccc(NC(=S)Nn2cnnc2)cc1	-26%	13%	79µM*	7.9µM*	14µM*	?
Cc1ccc(NC(=O)CSc2c3c(nc4ccccc24)CCCC3)cc1F	nt	nt	-19%	-7%[59 µM]	nt	23%
COc1ccc(N2CCN(C3CCCN(Cc4ccc(F)c(F)c4)C3)CC2)cc1 (stereo unspecified)	?	-13%	?	45µM*	9%	-20%
CSCCC1NC2(C(=O)Nc3c(Cl)cccc32)[C@@H]2C(=O)N(C3CCCC3)C(=O)[C@H]12 (stereo partly specified)	-24%	-21%	?	71µM*	22%	4%
CCNc1ccc(Br)cc(C(=O)/C=C/c2ccc(Cl)cc2Cl)c1=O	45µM*	18µM*	45µM*	8.9µM*	22µM*	?
Cc1cc(C)c2sc(N(CCCN(C)C)C(=O)c3ccc(S(=O)(=O)N4CCc5ccccc5C4)cc3)nc2c1	-20%	-11%	nt	22µM*	nt	nt
COc1ccc(C(=O)Nc2ccccc2C(=O)NC(Cc2ccc(O)cc2)C(=O)NNC(=O)c2ccncc2)cc1 (stereo unspecified)	?	-2%	-12%	1.4µM*	-3%	20%
Cc1cccc(C(=O)NC2CCN(CC(=O)NCc3ccccc3F)CC2)c1	-3%	nt	-5%	-9%	9%	26%
O=C(CSc1nc2c(c(=O)[nH]1)CCCC2)Nc1cccc(O)c1	-35%	nt	-31%	?	nt	0%
COc1ccc(C2=C(C)C(=O)N(Cc3ccc(C(=O)NC(C)c4ccccc4)cc3)S2(=O)=O)cc1 (stereo unspecified)	-16%	nt	-1%	8%[59 µM]	nt	26%
Cc1ccc(CNC(=O)c2ccc(-n3c(C)cc4c3CCCC4)cc2)cc1	-12%	nt	-27%	-25%[59 µM]	nt	10%
Cn1ccsc1=NC(=O)c1ccc(S(C)(=O)=O)c([N+](=O)[O-])c1	-15%	nt	-16%	?	-8%	3%
SMILES	BAZ2B block	L3MBTL1 inh	JMJD2A Tudor inh	G9a block	Sfp PPTase inh	HP1b binding inh
O=C(NCCc1nnc2ccc(NCc3ccc(F)cc3)nn12)c1ccccc1	nt	nt	-15%	-44%	10%	41%
NC(=O)[C@@H]1CCCCNc2c(F)cc([N+](=O)[O-])cc2C(=O)N[C@@H](CC(=O)O)C(=O)N[C@@H](CCC(=O)O)C(=O)N1	-11%	-15%	?	?	0%	32%
O=C(c1cnccn1)N1CCC2(CCN(Cc3nccs3)CC2)CC1	nt	nt	nt	9%[12.7 µM]	12%	nt
Cc1ccc(C)c(SCC(=O)NC2CCS(=O)(=O)C2)c1 (stereo unspecified)	18%	7%	-14%	3%[0.501 µM]	nt	34%
COc1cccc(C(=O)NC(=S)Nc2ccccc2N2CCCCC2)c1	?	nt	?	-4%	12%	-12%
O=Cc1ccc(-c2cccc(C(=O)O)c2)o1	?	?	-22%	50µM*	?	26%
COc1ccc(C(=O)NC(=S)Nc2ccccc2[N+](=O)[O-])cc1OC	-36%	3%[11.4 µM]	-3%	?	89µM*	8%
Cn1c(-c2ccc(C(C)(C)C)cc2)n[nH]c1=S	1%	-9%	22µM*	2µM*	-8%	-25%
CCOc1cc(C2CC(=O)NC3=C2C(=O)C(C(=O)OC)C(C)C3)cc(Cl)c1O (stereo unspecified)	?	-4%	-28%	50µM*	5%	6%
O=C(Nc1ccc(N2CCN(CCOc3ccc(Cl)cc3)CC2)c(C(=O)O)c1)c1ccc(F)cc1	-17%	nt	-24%	-5%[59 µM]	nt	12%
Cc1ccc2c(c1)NC(=O)c1cccnc1N2	3%[57.1 µM]	-5%	-25%	45µM*	11%	-8%
Cc1ccc(NC(=O)CCn2cnc3ccccc3c2=O)cc1Cl	0%	1%	3%	-3%[59 µM]	16%	22%
COc1ccc(NC(=O)CN(C)CC(=O)NCC2CCCCC2)cc1	0%	9%	?	56µM*	nt	17%
C=CCc1ccc(OCCOCCN(C)C)c(OC)c1	?	nt	1.6µM*	4µM*	-20%	?
O=C(CC(c1ccc(F)cc1)c1ccco1)N1CCCC1 (stereo unspecified)	7%	-4%	-20%	40µM*	32µM*	32%
COc1cccc(CNC(=O)c2ccc(CS(=O)Cc3ccc(Cl)cc3)o2)c1 (stereo unspecified)	-25%	nt	-6%	-3%[59 µM]	nt	43%
COc1ccccc1Oc1ccc(S(=O)(=O)N2CCCCC2)cc1NC(=O)CCNC(C)=O	-25%	nt	-1%	?	11%	12%
Cc1nc(-c2cccc(S(=O)(=O)N3CCOCC3)c2)cs1	-1%	-5%	-27%	?	40µM*	-16%
S=C(Cc1cccnc1)N1CCOCC1	2%	11%	79µM*	2.2µM*	-69%	?
O=C(CCc1nc(-c2ccccc2)no1)NCc1ccco1	5%	-7%	-17%	-17%[59 µM]	-16%	-3%
CC1=CC(C)(C)N(C(=O)CSc2nnc(N)s2)c2cc(C)c(C)cc21	-28%	-5%	-19%	74%[59 µM]	28%	28%
